What is called inhibition is the drop in the measured response relative to a control, in per cent.

About 730 (0.21%) of roughly 340,000 compounds were called active.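 How the source made its calls: active means inhibition above the mean over all tested compounds plus 3 SD (cut at about 21% in these data); inactive means the rest.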 The full list was thinned out, with actives kept by preference.

The target of the assay is Toll-like receptor 9 (Homo sapiens) + Myeloid differentiation primary response protein MyD88 (Homo sapiens) (UniProt Q9NR96+Q99836). Nature of the assay: inhibitors of TLR9-MyD88 association in cells, primary screen, cell-based, CHO, BLA complementation, fluorescence (AID 504734).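 Further: 0% = DMSO only wells and 100% = clavulanate BLA inhibitor control wells.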 The note with it: CHO BLA complementation TLR9-MyD88, CCF4 FRET ratio; at 4.98 µM; hits give high values.
Chain of Toll-like receptor 9 (Homo sapiens) + Myeloid differentiation primary response protein MyD88 (Homo sapiens) (Q99836 whole entry, looked up): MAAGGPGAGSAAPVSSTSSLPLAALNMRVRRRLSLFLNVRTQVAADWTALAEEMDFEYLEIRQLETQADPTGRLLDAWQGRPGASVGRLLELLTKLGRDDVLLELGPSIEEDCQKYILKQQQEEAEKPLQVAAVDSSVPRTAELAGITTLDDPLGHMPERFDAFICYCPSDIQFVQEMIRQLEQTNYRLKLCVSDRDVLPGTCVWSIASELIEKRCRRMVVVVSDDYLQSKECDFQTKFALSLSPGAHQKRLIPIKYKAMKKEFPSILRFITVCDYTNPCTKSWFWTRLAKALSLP
Chain of Toll-like receptor 9 (Homo sapiens) + Myeloid differentiation primary response protein MyD88 (Homo sapiens) (Q9NR96 whole entry, looked up): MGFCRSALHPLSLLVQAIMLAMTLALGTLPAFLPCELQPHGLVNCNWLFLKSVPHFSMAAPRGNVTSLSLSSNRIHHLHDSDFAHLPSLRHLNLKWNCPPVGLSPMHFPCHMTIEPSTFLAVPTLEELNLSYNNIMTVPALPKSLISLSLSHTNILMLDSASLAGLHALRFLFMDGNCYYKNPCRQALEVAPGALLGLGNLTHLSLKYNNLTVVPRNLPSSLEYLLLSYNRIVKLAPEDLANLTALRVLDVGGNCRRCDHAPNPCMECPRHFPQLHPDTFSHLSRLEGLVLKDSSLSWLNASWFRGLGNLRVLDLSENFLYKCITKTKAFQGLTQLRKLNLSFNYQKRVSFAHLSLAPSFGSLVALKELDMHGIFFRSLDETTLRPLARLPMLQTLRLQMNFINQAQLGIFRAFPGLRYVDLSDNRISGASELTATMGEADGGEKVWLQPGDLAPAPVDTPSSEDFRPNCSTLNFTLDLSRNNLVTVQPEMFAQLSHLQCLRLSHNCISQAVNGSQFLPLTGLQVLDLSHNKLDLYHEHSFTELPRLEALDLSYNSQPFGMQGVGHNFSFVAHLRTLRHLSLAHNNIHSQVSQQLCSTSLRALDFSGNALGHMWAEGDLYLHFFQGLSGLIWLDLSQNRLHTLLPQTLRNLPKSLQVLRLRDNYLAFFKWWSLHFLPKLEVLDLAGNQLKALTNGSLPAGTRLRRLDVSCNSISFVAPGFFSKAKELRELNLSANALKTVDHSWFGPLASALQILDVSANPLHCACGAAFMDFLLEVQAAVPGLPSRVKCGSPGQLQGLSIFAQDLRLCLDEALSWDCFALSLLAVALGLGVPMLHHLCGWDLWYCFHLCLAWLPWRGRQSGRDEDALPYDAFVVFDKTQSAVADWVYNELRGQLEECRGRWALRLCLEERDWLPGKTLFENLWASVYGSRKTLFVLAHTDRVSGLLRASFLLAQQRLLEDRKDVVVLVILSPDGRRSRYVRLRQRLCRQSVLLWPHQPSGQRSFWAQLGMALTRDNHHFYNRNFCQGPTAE
Turning to `C[C@@H]1CN([C@@H](C)CO)C(=O)c2cc(Br)cnc2O[C@@H]1CN(C)C(=O)C1CCCCC1`, the inhibition is 4.79% (inactive).
As for `O=C(/C=C(O)/C=C/c1ccc(O)cc1)/C=C/c1ccc(O)cc1`, the inhibition is 42% (active).
Consider `COc1ccccc1-c1n[nH]nc1C1=CC(=O)CC(C)(C)C1`, for which the inhibition is 9.73% (inactive).
For the compound `COc1cc(C(=O)N2C(=O)c3cccc(N)c3C2=O)cc(OC)c1OC`, the inhibition is 20.9% (active).
Then `C=CCN1CCN(c2ccncc2S(=O)(=O)N2CCN(C)CC2)CC1`, with 9.55% (inactive); and `COc1ccc(CN2C(=O)C(CC(=O)NCCN3CCOCC3)CC(C(=O)N(C(C)C)C(C)C)=C2C)cc1` (configuration not stated), with -13.7% (inactive).
The same measure for `C[C@H](O)[C@@H]1C(=O)N2CCc3c([nH]c4ccccc34)[C@@H]2C[C@@H]1N(C)C(=O)Nc1ccc(F)cc1`: -0.01% (inactive); for `Nc1nnc(SCC(=O)Nc2ccc3nc(SCC(=O)Nc4ccccc4)sc3c2)s1`: 0.67% (inactive); for `COc1ccccc1NC(=O)C(CC(=O)O)Cc1cc(C)cc(C)c1` (configuration not stated): 1.3% (inactive).
`NS(=O)(=O)c1ccc(NC(=O)COC(=O)c2c3c(nc4ccccc24)/C(=C\c2ccc4c(c2)OCO4)CCC3)cc1`: the inhibition was 25.9% (active).
Then `CCOC(=O)c1c(NC(=S)SC)sc(C(=O)N2CCc3ccccc3C2)c1C`, with -0.74% (inactive).
Then `O=C(O)COc1ccc(/C=N/O)cc1Br`, with 7.44% (inactive); and `OCCNc1nc(Nc2ccc(Cl)c(Cl)c2)nc2ccccc12`, with -0.91% (inactive).
Then `O=[N+]([O-])c1ccc(N/N=C/c2ccccc2)cc1`, with 21.1% (active); and `Cc1ccccc1OCCOc1ccc([N+](=O)[O-])cc1/C=N/n1cnnc1`, with -3.95% (inactive); and `C[C@H](CO)N1C[C@H](C)[C@@H](CN(C)C(=O)C2CCCCC2)OCc2cnnn2CCCC1=O`, with 1.13% (inactive).
For the compound `N#CCCN(C(=S)Nc1ccc(Cl)c(Cl)c1)C1CCCCC1`, the inhibition was 11.8% (inactive).
Then `COc1ccc(NC(=O)CCCOc2ccc(C(C)=O)cc2)cc1S(=O)(=O)N1CCCCC1`, with -6.11% (inactive); and `COc1cccc(C(=O)OCc2cc(=O)oc3c(C)c(C)ccc23)c1OC`, with -5.33% (inactive).
The same measure for `CNC(=O)C1CN(C(=O)c2cccc(S(=O)(=O)N3CCc4ccccc43)c2)c2ccccc2O1` (configuration not stated): 2.33% (inactive).
Turning to `Cc1cccc2cc3c(N)c(C(=O)N4CCCc5ccccc54)sc3nc12`, the inhibition was 32.5% (active).
Regarding `CC(C)N=C1CCCC1C(=S)SSC(=S)C1CCCC1=NC(C)C` (configuration not stated), the inhibition is 6.42% (inactive).
The same measure for `COc1ccc(-c2nc3cc(C)ccn3c2NC2CCCCC2)cc1SC1CCCCC1`: -0.33% (inactive).
In the case of `CC1(C)OC(=O)C2=C(CC(c3ccccc3)OC2CCc2ccccc2)O1` (configuration not stated), the inhibition was -19.4% (inactive).
Regarding `CC(=O)N(C1=C(Cl)C(=O)c2ccccc2C1=O)c1ccc(C(=O)O)cc1`, the inhibition was -8.51% (inactive).
On to `COc1ccc(NC(=O)CN2C(=O)NC(C)(c3ccccc3)C2=O)cn1` (configuration not stated), for which the inhibition was 4.63% (inactive).
As for `O=C(Nc1ccccc1Cl)/C(Cl)=C(\Cl)S(=O)c1ccccc1` (configuration not stated), the inhibition is 23.8% (active).
Then `Cc1ccc(C(=O)N2CCCc3ccccc32)c(Cl)c1`, with -5.91% (inactive); and `C#Cc1cc(N2CCN(C(=O)c3ccoc3)CC2)n2nc(-c3cccc(Cl)c3)cc2n1`, with 5.91% (inactive); and `COc1cccc2sc3cc(NCC[C@@H]4CCCN4C)ccc3c(=O)c12`, with 0.85% (inactive).
Then `CCOC(=O)C=Cc1ccc(C(=O)OCC)[nH]1`, with 5.14% (inactive); and `COc1ccc(-c2nn(-c3ccccc3)cc2C(=O)Nc2nccs2)cc1OC`, with 7.8% (inactive).
Regarding `CCOc1ccc(/C=C(/C#N)c2nnc(N3CCOCC3)n2-c2ccccc2)cc1OC`, the inhibition is 3.43% (inactive).
Regarding `O=C(NCCc1cccc(F)c1)C1CC(O)CN1C(=O)Nc1ccccc1` (configuration not stated), the inhibition was -5.73% (inactive).
Consider `C[C@H]1CN([C@@H](C)CO)C(=O)CCCn2nncc2CO[C@@H]1CN(C)Cc1ccc(Oc2ccccc2)cc1`, for which the inhibition was 0.54% (inactive).
For the compound `Oc1ccc2ccc3cccc[n+]3c2c1`, the inhibition is 30.4% (active).
The same measure for `C[C@@H]1CN([C@@H](C)CO)C(=O)CCCn2nncc2CO[C@H]1CN(C)Cc1ccc(C(F)(F)F)cc1`: -8.49% (inactive); for `CCOc1cc(/C=N/NC(=O)c2c(C)nc3ccc(Cl)cn23)ccc1O`: -2.46% (inactive).
In the case of `COc1ccc(S(=O)(=O)N2CCN(CC(=O)N3CCNC3=O)CC2)cc1OC`, the inhibition is 7.47% (inactive).
In the case of `CC(=O)Nc1ccc(SCC(=O)NC(=O)c2ccc(Cl)cc2)cc1`, the inhibition was -11.6% (inactive).
With `Nc1cc(=O)c2[nH]cnc2[nH]1`, the inhibition was 2.53% (inactive).
With `CC1(C)CN(Cc2cccnc2)C(=O)[C@H]1CC(=O)Nc1ccc(Br)cc1`, the inhibition is -3.44% (inactive).
For `O=C(COC(=O)/C=C/c1ccc(Cl)cc1)NC1CCS(=O)(=O)C1` (configuration not stated), the inhibition was -13.5% (inactive).
Consider `O=C(CCN1C(=O)c2ccccc2C1=O)NNC(=O)c1ccc(Cl)cc1Cl`, for which the inhibition is 29.1% (active).
Regarding `O=C(C[C@H]1C[C@H]2c3cc(NS(=O)(=O)c4ccc(F)cc4)ccc3O[C@H]2[C@H](CO)O1)NCc1cc(F)ccc1F`, the inhibition is -5.81% (inactive).
Take `COCCCn1c(C(=O)NC2CCCCC2)cc2c(=O)n3cccc(C)c3nc21`: the inhibition was -12.6% (inactive).
As to `C[C@H](CO)N1C[C@H](C)[C@@H](CN(C)C(=O)c2cnccn2)Oc2ncc(Br)cc2C1=O`, the inhibition is -6.82% (inactive).
For the compound `Cc1nc2ccccn2c(=O)c1NC(=O)c1ccc(Br)o1`, the inhibition is -8.57% (inactive).
Take `Cn1ncc([N+](=O)[O-])c1C(=O)Nc1cc(Cl)ccc1Cl`: the inhibition was -11.5% (inactive).
For the compound `Cc1cc(Nc2ccc(C)c(C)c2)n2ncnc2n1`, the inhibition is -6.42% (inactive).
Then `CC(C)CCOc1ccc(C(=O)Nc2cc(S(=O)(=O)N3CCOCC3)ccc2N2CCOCC2)cc1`, with 3.89% (inactive); and `Nc1cccc2c1C(=O)N(Cc1nnc(-c3ccccc3Br)o1)C2=O`, with 21.2% (active); and `CSc1nnc(NC(=O)c2nc(S(=O)(=O)Cc3ccc(C)cc3)ncc2Cl)s1`, with 4.24% (inactive).
The same measure for `CC1CN(Cc2ccccc2)C(=S)NC1=O` (configuration not stated): -6.13% (inactive).
The same measure for `CC(OC(=O)c1ccc(NC(=O)CC#N)cc1)C(=O)Nc1ccc(S(=O)(=O)N2CCCC2)cc1` (configuration not stated): 0.94% (inactive); for `CCOc1ccc(C2=CC(c3ccccc3)n3ncnc3N2)cc1` (configuration not stated): 33.7% (active); for `O=C(CSc1ccc(Cl)cc1)NC1CC1`: -15.8% (inactive).

For the origin of these results see PubChem BioAssay AID504734 (The Scripps Research Institute Molecular Screening Center, 2011).
